Reference: PubChem BioAssay (NCATS)
Records with an inconclusive call do not appear. Where a call stands in place of a potency, no number is given. Calls of active or inactive are those of the source. The call rests on the fitted dose curve; tested in HEK293 reporter line.

experiment: qHTS for Inhibitors of the Functional Ribonucleoprotein Complex (vRNP) of Lassa (LASV) Arenavirus: LASV Primary Screen - GLuc reporter signal (AID 1347082); settings: LASV minigenome vRNP, Gaussia luciferase reporter; series mostly up to 57.5 µM; further: nearly all actives have a fitted effect of over 60% in size

Q: For `COC(=O)c1cc(S(N)(=O)=O)ccc1OC`, which Potency is on record?
A: Its Potency is “inactive”.

Q: With `NC(=O)NNc1ccccc1` as the compound, how does the Potency read?
A: Its Potency is “inactive”.

Q: With `CN(Cc1ccc(C(C)(C)C)cc1)Cc1cccc2ccccc12` as the compound, how does the Potency read?
A: Its Potency is “inactive”.

Q: With `O=C(CCN1CCN2CCCC2C1)N1c2ccccc2Sc2ccc(Cl)cc21` (stereo not given) as the compound, how does the Potency read?
A: Its Potency is “inactive”.

Q: For `CC1(C)CCC(C)(C)c2cc(NC(=O)c3ccc(C(=O)O)cc3)ccc21`, which Potency is on record?
A: The Potency was “inactive”.

Q: With `CC(=O)c1ccc2c(c1)N(CCCN1CCC(CCO)CC1)c1ccccc1S2` as the compound, how does the Potency read?
A: The Potency was “inactive”.

Q: For `NC1=NCC2c3ccccc3Cc3ccccc3N12` (stereo not given), which Potency is on record?
A: The Potency was “inactive”.

Q: Which Potency does the source give for `CC(C(=O)O)c1ccc(CC2CCCC2=O)cc1` (stereo not given) here?
A: Its Potency is “inactive”.

Q: Which Potency does the source give for `C#C[C@]1(OC(C)=O)CC[C@H]2[C@@H]3CCC4=C[C@@H](OC(C)=O)CC[C@@H]4[C@H]3CC[C@@]21C` here?
A: The Potency was “inactive”.

Q: For `CCOc1ccc2nc(S(N)(=O)=O)sc2c1`, which Potency is on record?
A: The Potency was “inactive”.

Q: With `CCCc1ncc(C(=O)O)s1` as the compound, how does the Potency read?
A: Its Potency is “inactive”.

Q: Which Potency does the source give for `CC(C)N=C(N)/N=C(\N)Nc1ccc(Cl)cc1` here?
A: Its Potency is “inactive”.

Q: With `Nc1ccc(C(=O)N2CC3CC(CN(Cc4ccccc4)C3)C2)cc1` as the compound, how does the Potency read?
A: The Potency was “inactive”.

Q: With `Cc1c(C)c2c(c(C)c1OC(=O)CCC(=O)OCCO)CC[C@@](C)(CCC[C@H](C)CCC[C@H](C)CCCC(C)C)O2` as the compound, how does the Potency read?
A: The Potency was “inactive”.

Q: For `C[N+]12CCC(CC1)C(OC(=O)C(O)(c1ccccc1)c1ccccc1)C2` (stereo not given), which Potency is on record?
A: Its Potency is “inactive”.

Q: With `C[N+]1(C)CCC(=C(c2ccccc2)c2ccccc2)CC1` as the compound, how does the Potency read?
A: The Potency was “inactive”.

Q: For `NCCNc1cccc2ccccc12`, which Potency is on record?
A: The Potency was “inactive”.

Q: With `CCCC(C(=O)OCCN(CC)CC)(c1ccccc1)c1ccccc1` as the compound, how does the Potency read?
A: The Potency was “inactive”.

Q: Which Potency does the source give for `Cc1cccc(N(C)C(=S)Oc2ccc3c(c2)CCC3)c1` here?
A: Its Potency is “inactive”.

Q: With `CCc1nnc(NS(=O)(=O)c2ccc(N)cc2)s1` as the compound, how does the Potency read?
A: The Potency was “inactive”.

Q: For `COc1ccc2nc(NC(=O)Nc3ccccc3)sc2c1`, which Potency is on record?
A: Its Potency is “inactive”.

Q: With `N#Cc1cc(NC(=O)C(=O)O)c(Cl)c(NC(=O)C(=O)O)c1` as the compound, how does the Potency read?
A: The Potency was “inactive”.

Q: For `COc1ccc(C(Cl)=C(c2ccc(OC)cc2)c2ccc(OC)cc2)cc1`, which Potency is on record?
A: Its Potency is “inactive”.

Q: For `CC(C)c1cc2c(cc1S(=O)(=O)O)[C@@]1(C)CCC[C@@](C)(C(=O)O)[C@@H]1CC2`, which Potency is on record?
A: Its Potency is “inactive”.

Q: Which Potency does the source give for `COc1cc2[nH]c(=O)[nH]c(=O)c2cc1OC` here?
A: Its Potency is “inactive”.

Q: With `CN(C)CCn1nnnc1SCC1=C(C(=O)O)N2C(=O)[C@@H](NC(=O)Cc3csc(N)n3)[C@H]2SC1` as the compound, how does the Potency read?
A: The Potency was “inactive”.

Q: For `O=C(O)CNC(=O)c1ccccc1I`, which Potency is on record?
A: Its Potency is “inactive”.

Q: Which Potency does the source give for `O=C(OCC(COC(=O)c1cccnc1)(COC(=O)c1cccnc1)COC(=O)c1cccnc1)c1cccnc1` here?
A: The Potency was “inactive”.

Q: Which Potency does the source give for `Cc1[nH]c(=O)c(C#N)cc1-c1ccc2nccn2c1` here?
A: Its Potency is “inactive”.

Q: With `CCC(=O)c1ccc2c(c1)N(CCCN(C)C)c1ccccc1S2` as the compound, how does the Potency read?
A: The Potency was “inactive”.

Q: Which Potency does the source give for `C[C@@H](CN(C)C)CN1c2ccccc2Sc2ccccc21` here?
A: Its Potency is “inactive”.

Q: For `Cc1nnc(C(=O)NC(C)(C)c2nc(C(=O)NCc3ccc(F)cc3)c(O)c(=O)n2C)o1`, which Potency is on record?
A: The Potency was “inactive”.

Q: Which Potency does the source give for `O=C1c2ccccc2S(=O)(=O)N1CCCCN1CCN(c2ncccn2)CC1` here?
A: Its Potency is “inactive”.

Q: Which Potency does the source give for `COc1ccccc1N1CCN(CC(O)COc2cccc3ccccc23)CC1` (stereo not given) here?
A: Its Potency is “inactive”.

Q: For `O=C(O)CCC(=O)c1ccc(-c2ccccc2)cc1`, which Potency is on record?
A: Its Potency is “inactive”.

Q: Which Potency does the source give for `NS(=O)(=O)c1cc2c(cc1Cl)NC(C1CC3C=CC1C3)NS2(=O)=O` (stereo not given) here?
A: The Potency was “inactive”.

Q: Which Potency does the source give for `Nc1c(CC(=O)O)cccc1C(=O)c1ccc(Br)cc1` here?
A: The Potency was “inactive”.

Q: Which Potency does the source give for `CN1CCN(c2cc3c(cc2F)c(=O)c(C(=O)O)cn3-c2ccc(F)cc2)CC1` here?
A: Its Potency is “inactive”.

Q: For `C[C@@H]1CCC[C@H](C)N1CCCC(O)(c1ccccc1)c1ccccn1` (stereo not given in full), which Potency is on record?
A: Its Potency is “inactive”.

Q: With `CC(=O)O[C@]1(C(C)=O)CC[C@H]2[C@@H]3C=C(Cl)C4=CC(=O)CC[C@]4(C)[C@H]3CC[C@@]21C` as the compound, how does the Potency read?
A: The Potency was “inactive”.

experiment: qHTS for Inhibitors of the Functional Ribonucleoprotein Complex (vRNP) of Lassa (LASV) Arenavirus: Viability assay - alamar blue signal for LASV Primary Screen (AID 1347083); settings: cell viability, alamar blue fluorescence (LASV minigenome counter-screen); series mostly up to 57.5 µM; further: nearly all actives have a fitted effect of over 80% in size

Q: Which Potency does the source give for `COC(=O)c1cc(S(N)(=O)=O)ccc1OC` here?
A: Its Potency is “inactive”.

Q: With `NC(=O)NNc1ccccc1` as the compound, how does the Potency read?
A: Its Potency is “inactive”.

Q: With `CN(Cc1ccc(C(C)(C)C)cc1)Cc1cccc2ccccc12` as the compound, how does the Potency read?
A: The Potency was “inactive”.

Q: With `O=C(CCN1CCN2CCCC2C1)N1c2ccccc2Sc2ccc(Cl)cc21` (stereo not given) as the compound, how does the Potency read?
A: Its Potency is “inactive”.

Q: With `CC1(C)CCC(C)(C)c2cc(NC(=O)c3ccc(C(=O)O)cc3)ccc21` as the compound, how does the Potency read?
A: Its Potency is “inactive”.

Q: For `CC(=O)c1ccc2c(c1)N(CCCN1CCC(CCO)CC1)c1ccccc1S2`, which Potency is on record?
A: Its Potency is “inactive”.

Q: With `NC1=NCC2c3ccccc3Cc3ccccc3N12` (stereo not given) as the compound, how does the Potency read?
A: Its Potency is “inactive”.

Q: With `CC(C(=O)O)c1ccc(CC2CCCC2=O)cc1` (stereo not given) as the compound, how does the Potency read?
A: The Potency was “inactive”.

Q: With `C#C[C@]1(OC(C)=O)CC[C@H]2[C@@H]3CCC4=C[C@@H](OC(C)=O)CC[C@@H]4[C@H]3CC[C@@]21C` as the compound, how does the Potency read?
A: Its Potency is “inactive”.

Q: With `CCOc1ccc2nc(S(N)(=O)=O)sc2c1` as the compound, how does the Potency read?
A: Its Potency is “inactive”.

Q: For `CCCc1ncc(C(=O)O)s1`, which Potency is on record?
A: Its Potency is “inactive”.

Q: For `CC(C)N=C(N)/N=C(\N)Nc1ccc(Cl)cc1`, which Potency is on record?
A: Its Potency is “inactive”.

Q: With `Nc1ccc(C(=O)N2CC3CC(CN(Cc4ccccc4)C3)C2)cc1` as the compound, how does the Potency read?
A: The Potency was “inactive”.

Q: Which Potency does the source give for `Cc1c(C)c2c(c(C)c1OC(=O)CCC(=O)OCCO)CC[C@@](C)(CCC[C@H](C)CCC[C@H](C)CCCC(C)C)O2` here?
A: Its Potency is “inactive”.

Q: With `C[N+]12CCC(CC1)C(OC(=O)C(O)(c1ccccc1)c1ccccc1)C2` (stereo not given) as the compound, how does the Potency read?
A: Its Potency is “inactive”.

Q: For `C[N+]1(C)CCC(=C(c2ccccc2)c2ccccc2)CC1`, which Potency is on record?
A: Its Potency is “inactive”.

Q: Which Potency does the source give for `NCCNc1cccc2ccccc12` here?
A: The Potency was “inactive”.

Q: With `CCCC(C(=O)OCCN(CC)CC)(c1ccccc1)c1ccccc1` as the compound, how does the Potency read?
A: Its Potency is “inactive”.

Q: With `Cc1cccc(N(C)C(=S)Oc2ccc3c(c2)CCC3)c1` as the compound, how does the Potency read?
A: The Potency was “inactive”.

Q: With `CCc1nnc(NS(=O)(=O)c2ccc(N)cc2)s1` as the compound, how does the Potency read?
A: Its Potency is “inactive”.

Q: Which Potency does the source give for `COc1ccc2nc(NC(=O)Nc3ccccc3)sc2c1` here?
A: Its Potency is “inactive”.

Q: For `N#Cc1cc(NC(=O)C(=O)O)c(Cl)c(NC(=O)C(=O)O)c1`, which Potency is on record?
A: Its Potency is “inactive”.

Q: With `COc1ccc(C(Cl)=C(c2ccc(OC)cc2)c2ccc(OC)cc2)cc1` as the compound, how does the Potency read?
A: The Potency was “inactive”.

Q: With `CC(C)c1cc2c(cc1S(=O)(=O)O)[C@@]1(C)CCC[C@@](C)(C(=O)O)[C@@H]1CC2` as the compound, how does the Potency read?
A: The Potency was “inactive”.

Q: With `COc1cc2[nH]c(=O)[nH]c(=O)c2cc1OC` as the compound, how does the Potency read?
A: The Potency was “inactive”.

Q: For `CN(C)CCn1nnnc1SCC1=C(C(=O)O)N2C(=O)[C@@H](NC(=O)Cc3csc(N)n3)[C@H]2SC1`, which Potency is on record?
A: The Potency was “inactive”.

Q: For `O=C(O)CNC(=O)c1ccccc1I`, which Potency is on record?
A: The Potency was “inactive”.

Q: Which Potency does the source give for `O=C(OCC(COC(=O)c1cccnc1)(COC(=O)c1cccnc1)COC(=O)c1cccnc1)c1cccnc1` here?
A: The Potency was “inactive”.

Q: With `Cc1[nH]c(=O)c(C#N)cc1-c1ccc2nccn2c1` as the compound, how does the Potency read?
A: The Potency was “inactive”.

Q: With `CCC(=O)c1ccc2c(c1)N(CCCN(C)C)c1ccccc1S2` as the compound, how does the Potency read?
A: Its Potency is “inactive”.

Q: For `C[C@@H](CN(C)C)CN1c2ccccc2Sc2ccccc21`, which Potency is on record?
A: Its Potency is “inactive”.

Q: For `Cc1nnc(C(=O)NC(C)(C)c2nc(C(=O)NCc3ccc(F)cc3)c(O)c(=O)n2C)o1`, which Potency is on record?
A: Its Potency is “inactive”.

Q: For `O=C1c2ccccc2S(=O)(=O)N1CCCCN1CCN(c2ncccn2)CC1`, which Potency is on record?
A: The Potency was “inactive”.

Q: Which Potency does the source give for `COc1ccccc1N1CCN(CC(O)COc2cccc3ccccc23)CC1` (stereo not given) here?
A: The Potency was “inactive”.

Q: For `O=C(O)CCC(=O)c1ccc(-c2ccccc2)cc1`, which Potency is on record?
A: The Potency was “inactive”.

Q: Which Potency does the source give for `NS(=O)(=O)c1cc2c(cc1Cl)NC(C1CC3C=CC1C3)NS2(=O)=O` (stereo not given) here?
A: The Potency was “inactive”.

Q: For `Nc1c(CC(=O)O)cccc1C(=O)c1ccc(Br)cc1`, which Potency is on record?
A: Its Potency is “inactive”.

Q: With `CN1CCN(c2cc3c(cc2F)c(=O)c(C(=O)O)cn3-c2ccc(F)cc2)CC1` as the compound, how does the Potency read?
A: The Potency was “inactive”.

Q: Which Potency does the source give for `C[C@@H]1CCC[C@H](C)N1CCCC(O)(c1ccccc1)c1ccccn1` (stereo not given in full) here?
A: The Potency was “inactive”.

Q: For `CC(=O)O[C@]1(C(C)=O)CC[C@H]2[C@@H]3C=C(Cl)C4=CC(=O)CC[C@]4(C)[C@H]3CC[C@@]21C`, which Potency is on record?
A: Its Potency is “inactive”.
